Experimental findings from PubChem BioAssay (NCI) are described below.

Where “and” joins values, the source holds several entries; their conditions need not be identical. Identical values can stand only once. Compounds without any hit were thinned out: in the full panel of roughly 83,000, 20% have a hit.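 Compound tested at a single concentration for 48 hours in 96-well plates; a percent growth value below 10 was scored as active.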 A number with no mark means an inactive call. Calls of active or inactive are those of the source.

The test system of the experiment is MDA-MB-468 breast. Put plainly: NCI-60 one-dose screen, 48 h (100 = growth as untreated, 0 = no growth, -100 = all killed). The note with it: 10 µM unless noted.
On to `CS(=O)(=O)c1ccc(-c2cc(-c3nnc(SCC(=O)Nc4ccc(C(=O)/C=C/c5ccc(Cl)cc5)cc4)n3-c3ccccc3)c3ccccc3n2)cc1`, for which the growth is 93.2%.
To `O=C(CCl)N1c2ccccc2Oc2ccc3ccccc3c21` belongs -72.5% (active).
To `CCCCCCCCCCCCCCCCCC(=O)Nc1ccc(O)cc1` belongs 103%; to `C=CC(=O)Nc1ccc(Oc2nccc(Nc3nnc(-c4ccc(C)cc4)s3)n2)cc1`, 111%; to `CCCCCCCCCCCCCCCCCCn1cc(COc2ccc(C=O)cc2)nn1`, 104%.
To `Cn1ccnc1C(=O)/C=C/c1ccc(CNC(=O)c2ccc(S(F)(F)(F)(F)F)cc2)cc1` belongs 23.3%; to `N#Cc1c(-c2ccc(Cl)cc2)nc(SCc2ccc(F)cc2)nc1N1CCNCC1`, -62.5% (active).
Regarding `NC(=S)N=Nc1c(O)c2ccccc2c2ccccc12`, the growth is 88.3%.
As for `CC(=O)n1c(/C(C#N)=C/c2ccc(N(C)C)cc2)cc2ccccc21`, the figure is 14.2%; as for `O=C(Nc1cccc([N+](=O)[O-])c1)c1cccc(C(=O)Nc2cccc([N+](=O)[O-])c2)c1`, 67.1%; as for `O=C(NCCCNc1cc(-c2cn(-c3ccccc3)nc2-c2cccc(O)c2)ccn1)Nc1ccc(F)cc1`, -19.4% (active).
To `COc1cc(C2CC(=O)Nc3c2c(C)nn3-c2nc3ccccc3[nH]2)cc(OC)c1O` (stereo not given) belongs 18.5%; to `CNC(=O)c1cc(Oc2ccc3c(c2)sc2nc(-c4cc(OC)c(OC)c(OC)c4)cn23)ccn1`, 4.35% (active).
As for `N=C(N)c1ccc(-c2ccc(-c3ccc(Cl)c(Cl)c3)o2)cc1`, the figure is -70.3% (active); as for `COc1ccc(C/C(C)=C(\c2ccc(Cl)cc2)c2ccc(OCCN3CCCCCC3)cc2)cc1`, 70.9%.
Turning to `COc1cc2c(cc1OC)C1CCN3C(=O)CCC3N1CC2` (stereo not given), the growth was 107%.
As for `CN(C)c1ccc(C(=C2C=CC(=[N+](C)C)C=C2)c2ccc(N(C)C)cc2)cc1` (tested in a mixture with another compound), the figure is -95% (active).
To `CCOc1ccc(C2N(c3cc(OC)c(OC)c(OC)c3)C(=O)C2(F)F)cc1` (stereo not given) belongs 34.9%.
As for `O=C(NCCCNS(=O)(=O)c1ccc(Cl)cc1)Nc1ccc(-n2cc(-c3ccncc3)c(-c3ccc(Cl)c(O)c3)n2)cc1`, the figure is 47.6%; as for `COc1cc2cn3c4ccc(O)cc4nc(N)c3c2cc1OC`, -32.3% (active); as for `CCN1CCCC(N2c3ccccc3Sc3ccccc32)C1` (stereo not given), 116%.
Take `COc1cc(N2CCC(N(C)C)CC2)ccc1Nc1ncc(Cl)c(Nc2ccccc2P(C)(C)=O)n1`: the growth was -38.3% (active).
Consider `N#Cc1ccc(NC(=O)Nc2cccc(C#N)c2)cc1`, for which the growth was 46.5%.
To `CN1C(=O)/C(=C2\SC(=Nc3ccccc3)N(Nc3ccccc3)C2=O)c2ccccc21` belongs 94.7%; to `COC(=O)/C=C1/SC(=Nc2cccc(Cl)c2)N(CCc2c[nH]c3ccc(O)cc23)C1=O`, 24.7%.
As for `COc1cc2ncnc(Nc3ccc(OCc4cccc(F)c4)c(Cl)c3)c2cc1NC(=O)C1CCCC1`, the figure is -2.53% (active).
To `COc1ccc(/C(Cl)=N/N=C(\Cl)c2cc(OC)c(OC)c(OC)c2)cc1OC(C)=O` belongs 95.5%; to `CC(=O)OCC1OC(OC(C)=O)C(OC(C)=O)C(OC(C)=O)C1OC(C)=O` (stereo not given), 95.5% and 108%.
`NC(N)=N/N=C(/c1ccccc1)c1ccc(F)cc1`: the growth was 14.9%.
To `CN(C)c1ccc(/C=N/N=C(N)N)cc1` belongs 33%; to `N#C/C(=C\c1ccc(-c2cccc(C(F)(F)F)c2)o1)c1ccccc1`, 23.4%; to `Cc1cccc(N=Nc2cccc(C)c2)c1`, 108%.
In the case of `Cc1c(Cl)cccc1NC(=S)NC(=O)c1ccccc1`, the growth is 33.9%.
To `CCCCCCCCn1cc(C2=C(c3coc4ccc(OC)cc34)C(=O)NC2=O)c2ccccc21` belongs 103%; to `Cc1ccc(C2=NN(c3ccc(S(C)(=O)=O)cc3)C(=O)CC2)cc1`, 23.9%; to `Cc1cc(C)c(OC(=O)CSc2nc3ccccc3c(=O)n2CCc2ccccc2)cc1C`, 101%.
Turning to `CCCCCCCCCCCCCCCC[n+]1cccc(C#N)c1`, the growth was -27.5% (active).
To `Cn1ccnc1C(=O)/C=C/c1ccc(CNC(=O)c2c(F)c(F)c(F)c(F)c2F)cc1` belongs 26.8%; to `COc1cc2c3c(n(CCCNC4CCCCC4)c(=O)c2cc1OC)-c1cc2c(cc1C3=O)OCO2`, 78.8%.
As to `C=C1CC[C@@H]2C(C)(C)[C@H](O)CC[C@@]2(C)[C@@H]1COc1ccc2ccc(=O)oc2c1`, the growth is 44.1%.
